Reference: PubChem BioAssay (NCATS)
Inconclusive results are not listed. A call without a number means that no potency is given here. Calls of active or inactive are those of the source. The call rests on the fitted dose curve; in most records, active means well fitted curve in the direction sought with a large enough effect; inconclusive means small, poorly fitted or top-dose-only effect, or another doubt; inactive means no such curve, though single readings can be large; an effect the other way counts as inactive or inconclusive.

What was measured:
[1] = Primary qHTS for inhibitors of nuclear receptor binding SET domain protein 2 (NSD2) in an RCH-ACV wild type WT cells (2C) (AID 1645877); details: RCH-ACV (leukaemia line) NSD2 WT (2C) viability, CellTiter-Glo, 72 h; series mostly up to 44.9 µM; further: nearly all actives have a fitted effect of over 70% in size
[2] = molecular target: Glutathione peroxidase 1 (Homo sapiens) (UniProt P07203); assay: Primary qHTS Assay for Inhibitors of Recombinant Selenoprotein Glutathione Peroxidase 1 (GPX1) (AID 1845191); details: recombinant GPX1, GR-coupled NADPH fluorescence, 15 min; series mostly up to 48.8 µM; further: nearly all actives have a fitted effect of over 65% in size
Chain of Glutathione peroxidase 1 (Homo sapiens) (P07203 whole entry, looked up): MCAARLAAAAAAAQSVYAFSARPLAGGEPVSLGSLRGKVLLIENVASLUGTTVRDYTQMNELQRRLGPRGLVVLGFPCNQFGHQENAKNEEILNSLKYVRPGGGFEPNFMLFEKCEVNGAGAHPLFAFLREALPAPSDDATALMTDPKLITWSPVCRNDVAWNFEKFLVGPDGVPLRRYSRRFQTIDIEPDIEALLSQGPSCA
Summary of the method: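 GPX1 10 nM, GR 100 nM, GSH 1 mM, NADPH 0.5 mM, CHP 0.5 mM (final). 30-min cpd preincubation, RT. Ex340/Em450 read t=0, t=15 min.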

[3] = molecular target: Phospholipid hydroperoxide glutathione peroxidase GPX4 (Homo sapiens) (UniProt P36969); assay: Primary qHTS Assay for Inhibitors of Recombinant Selenoprotein Glutathione Peroxidase 4 (GPX4) (AID 1845192); details: recombinant GPX4, GR-coupled NADPH fluorescence, 15 min; series mostly up to 50 µM; further: nearly all actives have a fitted effect of over 65% in size
Chain of Phospholipid hydroperoxide glutathione peroxidase GPX4 (Homo sapiens) (P36969 whole entry, looked up): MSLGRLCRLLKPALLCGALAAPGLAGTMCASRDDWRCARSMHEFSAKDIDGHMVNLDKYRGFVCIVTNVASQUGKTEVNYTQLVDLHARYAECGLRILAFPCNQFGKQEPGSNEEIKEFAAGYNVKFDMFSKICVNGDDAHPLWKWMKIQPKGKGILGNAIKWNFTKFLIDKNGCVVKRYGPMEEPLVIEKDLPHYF
Summary of the method: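 qHTS, GR-coupled: GPX4 200 nM + cpd 30 min RT → GSH 1 mM, NADPH 0.5 mM, GR 100 nM → CHP 0.5 mM start; fluor 340/450 at t0 and t15 min; no-enzyme wells as control.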
Potency means the concentration at half of the fitted maximal effect.

In the case of CCCCCC(=O)O[C@]1(C(C)=O)CC[C@H]2[C@@H]3CCC4=CC(=O)CC[C@]4(C)[C@H]3CC[C@@]21C, the Potency [1] is reported as 10.6 µM (active), the Potency [2] is reported as “inactive” and the Potency [3] is reported as “inactive”.
With CC(Oc1c(Cl)cccc1Cl)C1=NCCN1 (stereo not drawn) the Potency [2] was “inactive” and the Potency [3] was “inactive”.
In the case of CO[C@]1(NC(=O)CSC(F)F)C(=O)N2C(C(=O)O)=C(CSc3nnnn3CCO)CO[C@H]21, the Potency [2] is reported as “inactive” and the Potency [3] is reported as “inactive”.
For O=C(OCC(O)CO)c1ccccc1Nc1ccnc2c(C(F)(F)F)cccc12 (stereo not drawn), the Potency [2] was “inactive” and the Potency [3] was “inactive”.
In the case of NS(=O)(=O)c1cc(C(=O)NN2C[C@H]3[C@H]4CCC(C4)[C@H]3C2)ccc1Cl, the Potency [2] is reported as “inactive” and the Potency [3] is reported as “inactive”.
In the case of COc1c(N2C[C@@H]3CCCN[C@@H]3C2)c(F)cc2c(=O)c(C(=O)O)cn(C3CC3)c12, the Potency [2] is reported as 14.3 µM (active) and the Potency [3] is reported as 11.2 µM (active).
With C1N2CN3CN1CN(C2)C3 the Potency [2] was “inactive” and the Potency [3] was “inactive”.
For O=C(c1ccccc1)c1ccccc1, the Potency [2] was “inactive” and the Potency [3] was “inactive”.
For O=C(CCC1CCN(Cc2ccccc2)CC1)c1ccc2c(c1)NCCCC2, the Potency [2] was “inactive” and the Potency [3] was “inactive”.
In the case of CC(=O)O[C@@H]1C(=O)O[C@@H]2[C@H]1OC(=O)[C@@H]2OC(C)=O, the Potency [2] is reported as “inactive” and the Potency [3] is reported as “inactive”.
In the case of CC(C)C[C@@H]1[C@H](c2ccccc2)OC(=O)N1CCCN1CCCCCC1, the Potency [2] is reported as “inactive” and the Potency [3] is reported as “inactive”.
With N=C(N)c1ccc(OCCCOc2ccc(C(=N)N)cc2)cc1 the Potency [2] was “inactive” and the Potency [3] was “inactive”.
For OCCOCCN1CCN(C(c2ccccc2)c2ccc(Cl)cc2)CC1 (stereo not drawn), the Potency [2] was “inactive” and the Potency [3] was “inactive”.
With CN1CCC(N(Cc2cccs2)c2ccccc2)CC1 the Potency [2] was “inactive” and the Potency [3] was “inactive”.
With CO/N=C(/C(=O)N[C@@H]1C(=O)N2C(C(=O)[O-])=C(C[n+]3ccn4ncccc43)CS[C@H]12)c1nsc(N)n1 the Potency [2] was 20.2 µM (active) and the Potency [3] was 17.8 µM (active).
For CCC(=O)Oc1ccc2c(c1)CC[C@@H]1[C@@H]2CC[C@@]2(C)[C@H]1C[C@@H](OC(=O)CC)[C@@H]2OC(=O)CC, the Potency [2] was “inactive” and the Potency [3] was “inactive”.
